From PubChem BioAssay (Tox21) come the findings set out here.

Unmarked numbers belong to inactive results. Records with an inconclusive call do not appear. Active and inactive are the calls of the source. Unless noted, calls follow the shape of the dose curve; as a rule, active = well fitted curve in the direction sought with a large enough effect in the repeat runs; inconclusive = weak or mixed curves; inactive = no such curve, though single readings can be large; an effect the other way counts as inactive or inconclusive.

A short description of assay [1]: qHTS assay to identify small molecule antagonists of the estrogen receptor alpha (ER-alpha) signaling pathway using the BG1 cell line in the presence of 0.1 nM 17-beta-estradiol - cell viability counter screen (AID 1259241). Also: nearly all actives have a fitted effect of over 40% in size. Also: potency is read from the fitted curve at half-maximal effect. In outline: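 In this screen, hormone-deprived VM7Luc4E2 cells were seeded at 4,000 per well, dosed with compound and 0.1 nM estradiol final, and incubated 22 hr at 37C and 5% CO2; fluorogenic live-cell protease signal reported viability.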
A general note: Quantitative high-throughput screening tests each substance at several concentrations.

Assay [2] is described as follows: qHTS assay to identify small molecule antagonists of the androgen receptor (AR) signaling pathway using the MDA cell line in the presence of 0.5 nM R1881 - cell viability counter screen (AID 1259242). Also: nearly all actives have a fitted effect of over 45% in size. Also: potency is read from the fitted curve at half-maximal effect. In outline:
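Steps: plate MDA-kb2 cells, rest 5 hr at 37C without CO2; pin in compounds in DMSO; add R1881 to 0.5 nM final; incubate 16 hr; add CellTiter-Fluor, 30 min; read fluorescence.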

Assay [3] addresses Androgen receptor (Homo sapiens) (UniProt P10275). The assay is described as follows: qHTS assay to identify small molecule antagonists of the androgen receptor (AR) signaling pathway using the MDA cell line in the presence of 0.5 nM R1881 (AID 1259243). Also: nearly all actives have a fitted effect of over 50% in size. Also: potency is read from the fitted curve at half-maximal effect. A digest of the protocol:
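Stably transfected MDA-kb2 cells express luciferase from an MMTV promoter bearing both AR and GR response elements. Compounds plus 0.5 nM R1881 (final) were incubated 16 hr at 37C without CO2, then luminescence measured.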

Assay [4] in a line: qHTS assay to identify small molecule phospholipidosis (PLD) inducers (AID 1259344; active = well fitted curve in the direction sought with a large enough effect; an effect the other way counts as inactive or inconclusive; also: potency is read from the fitted curve at half-maximal effect). A digest of the protocol: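 Image-based: LipidTOX Red pit count/intensity per well and per cell; HepG2, 24 h compound at 37 C, PFA fixation, Hoechst counterstain.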
A short description of assay [5]: qHTS assay to identify small molecule HDAC inhibitors (AID 1259364).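 Also: wild-type HCT-116 cells with endogenous class I/II HDAC activity; top concentration of the series differs between compounds; nearly all actives have a fitted effect of over 45% in size.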 In outline:
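Cells (HCT-116, wild type) are seeded at 1,500 per well, incubated overnight, treated with compound in DMSO for 2 hr, then developed with HDAC-Glo I/II reagent for 30 min at room temperature.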

Assay [6] can be described thus: qHTS assay to identify small molecule HDAC inhibitors - cell viability counter screen (AID 1259365). Also: series mostly up to about 92 µM; nearly all actives have a fitted effect of over 50% in size. A digest of the protocol: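 Measured quantity is CellTiter-Glo luminescence from wild-type HCT-116 cells after compound incubation of 2hr at 37C, 5% CO2; reagent developed 30min at room temperature.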
A short description of assay [7]: qHTS assay to identify small molecule agonists of the sonic hedgehog signaling (Shh) pathway - cell viability counter screen (AID 1259366). Also: nearly all actives have a fitted effect of over 50% in size. Also: potency is read from the fitted curve at half-maximal effect. In outline: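 In quantitative high-throughput format, 3T3 Gli1-Luc cells were exposed to compounds for 24hr and multiplexed for viability using CellTiter-Fluor, incubated 1hr at 37C before the fluorescence read.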
A short description of assay [8]: qHTS assay to identify small molecule antagonists of the sonic hedgehog signaling (Shh) pathway - cell viability counter screen (AID 1259367). Also: nearly all actives have a fitted effect of over 55% in size. Also: potency is read from the fitted curve at half-maximal effect. In outline:
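Tox21 library chemicals were tested on a Gli1-Luc NIH/3T3 clone (2,000 cells/well) stimulated by conditioned medium; viability was quantified as fluorescence from CellTiter-Fluor reagent added at 23 hr.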

Assay [9] in a line: qHTS assay to identify small molecule agonists of the sonic hedgehog signaling (Shh) pathway (AID 1259368; calls by dose curve;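 also: NIH/3T3-derived 3T3Gli1-Luc cells carrying a stable Gli1-driven firefly luciferase reporter; series mostly up to about 92 µM; nearly all actives have a fitted effect of over 15% in size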). In outline:
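Cells of a mouse NIH/3T3 clone stably expressing luciferase under the Gli1 transcriptional response element are exposed to test chemicals for 24 hr at 37 C. Pathway activation is detected as a rise in luminescence.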

Assay [10] addresses Estrogen receptor beta (Homo sapiens) (UniProt Q92731). The experiment in a line: qHTS assay to identify small molecule agonists of the estrogen receptor beta (ER-beta) signaling pathway (AID 1259377; active = well fitted activation curve with a large enough effect in the signal ratio in the repeat runs, not every such curve was filed as active; the % refers to the signal ratio). A digest of the protocol: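 Reporter cells (HEK293T, ER-beta-UAS-bla) receive compounds or DMSO after a 6 hr pre-incubation. They then incubate 16 hr at 37C/5% CO2, and fluorescence from LiveBLAzer B/G substrate is measured after 2 hours at room temperature.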

Assay [11] shares this target. The assay is described as follows: qHTS assay to identify small molecule antagonists of the estrogen receptor beta (ER-beta) signaling pathway (AID 1259378; active = well fitted inhibition curve with a large enough effect in the signal ratio in the repeat runs, not every such curve was filed as active; the % refers to the signal ratio). In outline: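 ER-beta-UAS-bla HEK293T cells in 2% charcoal-stripped FBS medium treated with compound plus 1nM final 17-beta-estradiol for 16 hr at 37C. Beta-lactamase reporter read by FRET substrate fluorescence after 2 hours at room temperature.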

The nature of assay [12]: qHTS assay to identify small molecule agonists of the androgen receptor (AR) signaling pathway in the presence of an antagonist - cell viability counter screen (AID 1259379). Also: nearly all actives have a fitted effect of over 25% in size. Also: potency is read from the fitted curve at half-maximal effect.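 As to activity change, negative = cytotoxicity: MDA-kb2 human breast cancer cells carrying an MMTV luciferase reporter; series mostly up to about 92 µM.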 A digest of the protocol:
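Cytotoxicity is assessed by CellTiter-Fluor in MDA-kb2 cells carrying an MMTV-driven luciferase reporter. Cells receive 3.0uM nilutamide plus compounds at 15 concentrations and incubate 16 hr at 37C without CO2 before fluorescence reading.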

A short description of assay [13]: qHTS assay to identify small molecule agonists of the estrogen receptor beta (ER-beta) signaling pathway - cell viability counter screen (AID 1259380). Also: nearly all actives have a fitted effect of over 30% in size. Also: potency is read from the fitted curve at half-maximal effect. A digest of the protocol:
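Cytotoxicity is measured in parallel with the reporter screen: after 16 hr compound exposure at 37C and a 2 hr LiveBLAzer step, CellTiter-Glo is added to the same ER-beta-UAS-bla HEK293T wells and luminescence read after 30 min.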

The target in assay [14] is Androgen receptor (Homo sapiens) (UniProt P10275). The assay is described as follows: qHTS assay to identify small molecule agonists of the androgen receptor (AR) signaling pathway in the presence of an antagonist (AID 1259381; calls by dose curve; also: nearly all actives have a fitted effect of over 15% in size). In outline: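 Agonist-mode confirmation screen: human MDA-kb2 cells stably expressing luciferase under an MMTV promoter bearing AR and GR response elements, co-treated with 3.0uM nilutamide (final). Luminescence measured after 16hr compound incubation.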
Chain of Androgen receptor (Homo sapiens) (P10275 whole entry, looked up): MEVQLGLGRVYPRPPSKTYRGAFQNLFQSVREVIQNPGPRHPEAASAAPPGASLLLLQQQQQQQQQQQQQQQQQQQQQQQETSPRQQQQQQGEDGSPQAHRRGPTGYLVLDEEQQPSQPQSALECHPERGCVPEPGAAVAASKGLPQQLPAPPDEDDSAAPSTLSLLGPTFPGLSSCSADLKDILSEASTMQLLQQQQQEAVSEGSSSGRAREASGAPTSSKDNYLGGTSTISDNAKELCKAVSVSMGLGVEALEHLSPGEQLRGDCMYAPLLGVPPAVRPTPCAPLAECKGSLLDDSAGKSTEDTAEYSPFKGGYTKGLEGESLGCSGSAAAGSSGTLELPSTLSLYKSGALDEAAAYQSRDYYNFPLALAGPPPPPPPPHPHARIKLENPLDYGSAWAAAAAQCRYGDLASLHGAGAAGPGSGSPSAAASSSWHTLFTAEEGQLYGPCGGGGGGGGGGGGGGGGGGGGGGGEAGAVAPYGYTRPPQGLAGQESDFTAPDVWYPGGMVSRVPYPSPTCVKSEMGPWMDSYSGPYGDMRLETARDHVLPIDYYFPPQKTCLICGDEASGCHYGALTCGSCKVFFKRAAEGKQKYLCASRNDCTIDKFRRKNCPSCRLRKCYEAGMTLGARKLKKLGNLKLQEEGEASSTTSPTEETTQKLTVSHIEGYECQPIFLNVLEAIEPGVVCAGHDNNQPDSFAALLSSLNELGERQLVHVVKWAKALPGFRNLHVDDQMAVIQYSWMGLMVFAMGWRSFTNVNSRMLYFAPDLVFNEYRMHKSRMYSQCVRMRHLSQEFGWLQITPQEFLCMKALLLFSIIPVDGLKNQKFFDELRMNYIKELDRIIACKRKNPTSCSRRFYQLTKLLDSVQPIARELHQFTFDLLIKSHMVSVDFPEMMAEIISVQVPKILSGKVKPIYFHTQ

Assay [15] is described as follows: qHTS assay to identify small molecule antagonists of the estrogen receptor beta (ER-beta) signaling pathway - cell viability counter screen (AID 1259382). Also: nearly all actives have a fitted effect of over 55% in size. Also: potency is read from the fitted curve at half-maximal effect. As to activity change, negative = cytotoxicity: series mostly up to about 92 µM. A digest of the protocol:
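Cytotoxicity counter screen multiplexed with the beta-lactamase antagonist assay: GripTite HEK293T ER-beta-bla cells were treated 16 hr with test chemicals in the presence of 1nM 17-beta-estradiol, and viability was measured by CellTiter-Glo.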

Assay [16] has as its target Estrogen receptor (Homo sapiens) (UniProt P03372). The assay is described as follows: qHTS assay to identify small molecule agonists of the estrogen receptor alpha (ER-alpha) signaling pathway in the presence of an antagonist (AID 1259383; calls by dose curve; also: top concentration of the series differs between compounds; nearly all actives have a fitted effect of over 15% in size). In outline: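 Agonist-mode confirmation in the presence of the ER antagonist ICI-182,780 at 10.0nM final. Breast-derived VM7Luc4E2 reporter cells were exposed to compounds for 22hr, and ERE-driven luciferase was quantified by luminescence.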

Assay [17] is described as follows: qHTS assay to identify small molecule agonists or antagonists of the thyroid stimulating hormone receptor (TSHR) signaling pathway - wild type cell line counter screen (AID 1259384; calls by dose curve). A digest of the protocol: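 Wild-type Hek293 cells, 800/well, 18 h at 37C, then compound with Ro20-1724 for 30 min RT. cAMP by HTRF (cAMP-d2/anti-cAMP cryptate), 1 h RT, fluorescence read. 15 concentrations, triplicates.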

Assay [18] deals with Thyrotropin receptor (Homo sapiens) (UniProt P16473). The assay is described as follows: qHTS assay to identify small molecule antagonists of the thyroid stimulating hormone receptor (TSHR) signaling pathway (AID 1259385; calls by dose curve; also: nearly all actives have a fitted effect of over 20% in size). A digest of the protocol:
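TSHR-HEK293 cells (800/well) plated 18 h, then compounds with Ro20-1724 and TSH at 1.5 ng/mL final, 30 min at room temperature. cAMP quantified by HTRF (cAMP-d2/anti-cAMP-cryptate, 1 h); 15 concentrations in triplicate.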

Assay [19] concerns the target Estrogen receptor (Homo sapiens) (UniProt P03372). The assay is described as follows: qHTS assay to identify small molecule antagonists of the estrogen receptor alpha (ER-alpha) signaling pathway using the BG1 cell line in the presence of 0.1 nM 17-beta-estradiol (AID 1259244). Also: nearly all actives have a fitted effect of over 50% in size. Also: potency is read from the fitted curve at half-maximal effect. In outline: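 Antagonist mode: compounds in DMSO are pinned onto VM7Luc4E2 reporter cells, 0.1 nM final 17beta-estradiol is added, and after 22 h at 37C luciferase luminescence is measured with ONE-Glo.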

A short description of assay [20]: qHTS assay to identify small molecule antagonists of the sonic hedgehog signaling (Shh) pathway (AID 1259369; calls by dose curve; also: nearly all actives have a fitted effect of over 45% in size; also: potency is read from the fitted curve at half-maximal effect). A digest of the protocol: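 Cells are plated and held 4hr at 37 C, compounds (DMSO) are pinned in, conditioned medium is added to stimulate the pathway, and after 24hr luciferase reagent is added for 30min before luminescence is read.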
% is scaled to controls: 0 for no effect and ±100 for the full control effect.

Chain of Thyrotropin receptor (Homo sapiens) (P16473 whole entry, looked up): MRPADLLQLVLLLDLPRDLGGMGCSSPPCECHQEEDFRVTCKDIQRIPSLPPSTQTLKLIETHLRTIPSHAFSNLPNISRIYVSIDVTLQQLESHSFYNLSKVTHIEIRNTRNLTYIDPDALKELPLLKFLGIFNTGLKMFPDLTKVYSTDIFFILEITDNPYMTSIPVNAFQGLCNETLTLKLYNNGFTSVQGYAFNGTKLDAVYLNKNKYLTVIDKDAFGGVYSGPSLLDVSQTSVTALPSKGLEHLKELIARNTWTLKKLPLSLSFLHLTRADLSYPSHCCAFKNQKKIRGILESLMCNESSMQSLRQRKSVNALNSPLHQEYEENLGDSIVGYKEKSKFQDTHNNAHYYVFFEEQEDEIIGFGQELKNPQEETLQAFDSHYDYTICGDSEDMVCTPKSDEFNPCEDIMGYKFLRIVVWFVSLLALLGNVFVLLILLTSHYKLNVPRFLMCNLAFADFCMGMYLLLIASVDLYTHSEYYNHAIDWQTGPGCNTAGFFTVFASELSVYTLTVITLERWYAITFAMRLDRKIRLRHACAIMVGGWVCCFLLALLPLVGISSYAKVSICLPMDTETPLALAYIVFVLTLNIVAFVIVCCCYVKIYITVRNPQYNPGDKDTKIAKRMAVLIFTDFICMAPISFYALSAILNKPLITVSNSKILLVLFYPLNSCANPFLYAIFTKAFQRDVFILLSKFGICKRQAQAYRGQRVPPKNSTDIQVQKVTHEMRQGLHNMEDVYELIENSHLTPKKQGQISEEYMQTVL
Chain of Estrogen receptor (Homo sapiens) (P03372 whole entry, looked up): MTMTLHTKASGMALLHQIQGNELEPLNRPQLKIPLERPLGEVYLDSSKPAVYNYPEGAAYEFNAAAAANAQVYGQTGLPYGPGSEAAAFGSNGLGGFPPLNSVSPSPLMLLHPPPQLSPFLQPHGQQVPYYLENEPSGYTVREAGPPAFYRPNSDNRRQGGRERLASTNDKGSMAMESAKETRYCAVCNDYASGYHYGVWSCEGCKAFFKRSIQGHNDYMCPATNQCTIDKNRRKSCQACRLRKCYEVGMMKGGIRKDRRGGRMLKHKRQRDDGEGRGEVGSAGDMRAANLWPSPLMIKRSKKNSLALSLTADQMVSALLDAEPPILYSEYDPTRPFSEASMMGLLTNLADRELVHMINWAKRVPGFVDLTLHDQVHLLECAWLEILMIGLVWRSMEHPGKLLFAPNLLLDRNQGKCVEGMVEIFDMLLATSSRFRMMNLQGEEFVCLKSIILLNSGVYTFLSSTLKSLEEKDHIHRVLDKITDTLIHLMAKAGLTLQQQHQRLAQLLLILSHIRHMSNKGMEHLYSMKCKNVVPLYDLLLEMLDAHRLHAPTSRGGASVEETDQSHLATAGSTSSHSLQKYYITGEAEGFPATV
Chain of Estrogen receptor beta (Homo sapiens) (Q92731 whole entry, looked up): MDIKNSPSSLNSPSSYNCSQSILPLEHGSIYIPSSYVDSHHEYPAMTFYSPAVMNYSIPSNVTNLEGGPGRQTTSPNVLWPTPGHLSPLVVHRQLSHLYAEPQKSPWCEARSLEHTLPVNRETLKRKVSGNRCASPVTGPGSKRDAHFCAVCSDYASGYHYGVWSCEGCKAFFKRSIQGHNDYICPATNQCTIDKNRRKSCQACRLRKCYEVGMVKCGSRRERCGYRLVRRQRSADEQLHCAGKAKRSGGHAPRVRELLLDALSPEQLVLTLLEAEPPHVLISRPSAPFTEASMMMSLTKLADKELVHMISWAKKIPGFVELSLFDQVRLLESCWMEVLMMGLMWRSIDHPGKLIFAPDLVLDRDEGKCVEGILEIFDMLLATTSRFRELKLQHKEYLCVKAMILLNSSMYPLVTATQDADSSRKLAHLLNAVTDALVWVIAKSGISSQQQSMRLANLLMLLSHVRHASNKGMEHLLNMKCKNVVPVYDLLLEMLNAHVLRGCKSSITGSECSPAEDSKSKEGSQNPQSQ

On to `Clc1ccc2nsnc2c1NC1=NCCN1`, for which the Potency entry in assay [1], in [2], in [3], in [4], in assay [5] and in assay [6] was “inactive” throughout. Also, the Potency result in [7], in assay [8], in assay [9], in assay [10], in assay [11] and in [12] was “inactive” throughout. Moreover, the Potency entry in [13], in assay [14], in assay [15], in assay [16] and in [18] was “inactive” each time. In addition, the compound was called inactive in assay [17].
Turning to `O=c1[nH]cnc2nc[nH]c12`, the Potency result in assay [1], in [2], in [19], in [4], in assay [5] and in assay [6] was “inactive” in each case. Besides, the Potency result in assay [7], in assay [8], in assay [9], in [20], in [12] and in [13] was “inactive” each time. The Potency result in assay [15], in assay [16] and in assay [18] was “inactive” each time. Besides, the result in assay [17] was inactive.
`[Cl][Bi]([Cl])([c]1ccccc1)([c]1ccccc1)[c]1ccccc1`: the Potency was 12.1 µM (active) in assay [1]; 27.1 µM (active) in assay [2]; 13.6 µM (active) in assay [3]; 0.108 µM (active) in assay [7]; 0.136 µM (active) in assay [8]; 0.0242 µM (active) in [20]. The Potency in assay [12] was 60.8 µM (active); in assay [13], 24.2 µM (active); in assay [15] it was 8.58 µM (active). Moreover, the Potency result in assay [5], in [6], in assay [9], in assay [14], in [16] and in [18] was “inactive” throughout.
Turning to `CCCCCCCCCCC=O`, the Potency entry in assay [1], in assay [2], in assay [3], in assay [5], in [6] and in [7] was “inactive” throughout. Besides, the Potency result in assay [8], in [9], in [20], in [12], in assay [13] and in assay [14] was “inactive” each time. Besides, in assay [15], the Potency result is “inactive”. Moreover, the outcome in assay [17] was inactive.
As to `CCN1/C(=C/C=C/c2sc3ccccc3[n+]2CC)Sc2ccccc21`, the Potency was 2.31 µM (active) in assay [1]; 0.82 µM (active) in [2]; 0.58 µM (active) in assay [19]; 22.4 µM (active) in assay [4]; 4.61 µM (active) in assay [7]; 5.17 µM (active) in [8]. For the same compound, the Potency was 1.16 µM (active) in assay [12] and 11.6 µM (active) in [15]. The activity change, negative = inhibition in [5] is -19.9% [at 19 µM]; in [20] it was -19% [at 19 µM]. In assay [6], the activity change, negative = cytotoxicity was -13.9% [at 19 µM]. For the same compound, the activity change in assay [9] was -1.72% [at 18.9 µM, hits give high values]. Moreover, the activation in assay [16] is -11.7% [at 19 µM]. In addition, the cAMP activity change in assay [17] was -0.304% [at 18.9 µM].
With `O=C1CCCCCN1SSN1CCCCCC1=O`, the Potency entry in assay [1], in assay [2], in [19], in assay [5], in assay [6] and in assay [9] was “inactive” in each case. The Potency result in assay [10], in assay [12], in assay [13], in [15], in assay [16] and in assay [18] was “inactive” throughout. Also, the figures for the Potency in assay [7], in assay [8] and in assay [20] were 19.3 µM (active), 54.5 µM (active) and 9.69 µM (active), respectively.
In the case of `CCCCN(CCCC)c1ccc(C(=O)c2ccccc2C(=O)O)c(O)c1`, the Potency entry in assay [1], in assay [2], in [3], in [5], in assay [7] and in [8] was “inactive” throughout. Besides, the Potency entry in assay [9], in assay [20], in assay [12], in [14] and in assay [18] was “inactive” in each case. Further, the Potency in assay [13] is 15.5 µM (active). Further, the call in [17] was inactive.
